From ChEMBL document CHEMBL4513143, “CO-ADD screening of University of Natural Resources and Life (Austria) compounds” come the findings set out here.

Molecules are shown by their SMILES. Results with a measured potency or affinity are listed apart.

The subject of one test is Klebsiella pneumoniae. The following applies: Concentration 32 ug.mL-1; ASSAY_TEST Inhibition of Bacterial Growth; detection method Absorption (OD600); MEDIA CAMHB; plate type 384well; NBS; CORNING #3640; time 18 hr.
Consider `CCN(CC)CC.C[C@@H](CC1O[C@H]([C@H](O)CO)[C@@H](O)[C@H](O)[C@@H]1O)OP(=O)(O)OC[C@H]1O[C@@H](n2cnc3c(N)ncnc32)[C@H](O)[C@@H]1O` (stereo not given in full), for which the Inhibition turned out to be 9.8%.

As to `CCN(CC)CC.C[C@H](CC1O[C@H]([C@H](O)CO)[C@@H](O)[C@H](O)[C@@H]1O)OP(=O)(O)OC[C@H]1O[C@@H](n2cnc3c(N)ncnc32)[C@H](O)[C@@H]1O` (stereo not given in full), the Inhibition stood at 32.34%.

`N.O=C(O)C1(O)C[C@@H](O)[C@H](O)[C@@H]([C@@H](O)CO)O1` (stereo not given in full): the Inhibition turned out to be 28.17%.

Consider `CCN(CC)CC.C[C@H](CC1O[C@H]([C@@H](O)CO)[C@@H](O)[C@H](O)[C@@H]1O)OP(=O)(O)O` (stereo not given in full), for which the Inhibition is on record as 38.35%.

In the case of `CCN(CC)CC.O=P(O)(O)OC1C[C@@H](O)[C@H](O)[C@@H]([C@H](O)CO)O1` (stereo not given in full), the Inhibition turned out to be 34.69%.

For the compound `OC[C@@H](O)[C@H]1OC(O)C[C@@H](O)[C@@H]1O` (stereo not given in full), the Inhibition amounted to 30.82%.

On to `CCN(CC)CC.C[C@@H](CC1O[C@H]([C@@H](O)CO)[C@@H](O)[C@H](O)[C@@H]1O)OP(=O)(O)O` (stereo not given in full), for which the Inhibition is 41.76%.

With `CCN(CC)CC.C[C@H](CC1O[C@H]([C@@H](O)CO)[C@@H](O)[C@H](O)[C@@H]1O)OP(=O)(O)OC[C@H]1O[C@@H](n2cnc3c(N)ncnc32)[C@H](O)[C@@H]1O` (stereo not given in full), the Inhibition is listed as 21.04%.

As to `CC(=O)CC1O[C@H]([C@@H](O)CO)[C@@H](O)[C@H](O)[C@@H]1O` (stereo not given in full), the Inhibition is listed as 30.36%.

Consider `CCN(CC)CC.C[C@@H](CC1O[C@H]([C@@H](O)CO)[C@@H](O)[C@H](O)[C@@H]1O)OP(=O)(O)OC[C@H]1O[C@@H](n2cnc3c(N)ncnc32)[C@H](O)[C@@H]1O` (stereo not given in full), for which the Inhibition is 27.9%.

Another test concerns Candida albicans. The following applies: 32 ug/mL.
Turning to `CCN(CC)CC.C[C@@H](CC1O[C@H]([C@H](O)CO)[C@@H](O)[C@H](O)[C@@H]1O)OP(=O)(O)OC[C@H]1O[C@@H](n2cnc3c(N)ncnc32)[C@H](O)[C@@H]1O` (stereo not given in full), the Inhibition is -0.9%.

Turning to `CCN(CC)CC.C[C@H](CC1O[C@H]([C@H](O)CO)[C@@H](O)[C@H](O)[C@@H]1O)OP(=O)(O)OC[C@H]1O[C@@H](n2cnc3c(N)ncnc32)[C@H](O)[C@@H]1O` (stereo not given in full), the Inhibition is 2.8%.

As to `N.O=C(O)C1(O)C[C@@H](O)[C@H](O)[C@@H]([C@@H](O)CO)O1` (stereo not given in full), the Inhibition was determined as 3.34%.

On to `CCN(CC)CC.C[C@H](CC1O[C@H]([C@@H](O)CO)[C@@H](O)[C@H](O)[C@@H]1O)OP(=O)(O)O` (stereo not given in full), for which the Inhibition came out at 1.33%.

As for `CCN(CC)CC.O=P(O)(O)OC1C[C@@H](O)[C@H](O)[C@@H]([C@H](O)CO)O1` (stereo not given in full), the Inhibition worked out at 2.93%.

`OC[C@@H](O)[C@H]1OC(O)C[C@@H](O)[C@@H]1O` (stereo not given in full): the Inhibition was found to be 4.53%.

Take `CCN(CC)CC.C[C@@H](CC1O[C@H]([C@@H](O)CO)[C@@H](O)[C@H](O)[C@@H]1O)OP(=O)(O)O` (stereo not given in full): the Inhibition was 0.34%.

Consider `CCN(CC)CC.C[C@H](CC1O[C@H]([C@@H](O)CO)[C@@H](O)[C@H](O)[C@@H]1O)OP(=O)(O)OC[C@H]1O[C@@H](n2cnc3c(N)ncnc32)[C@H](O)[C@@H]1O` (stereo not given in full), for which the Inhibition is -0.71%.

`CC(=O)CC1O[C@H]([C@@H](O)CO)[C@@H](O)[C@H](O)[C@@H]1O` (stereo not given in full): the Inhibition was -0.45%.

As for `CCN(CC)CC.C[C@@H](CC1O[C@H]([C@@H](O)CO)[C@@H](O)[C@H](O)[C@@H]1O)OP(=O)(O)OC[C@H]1O[C@@H](n2cnc3c(N)ncnc32)[C@H](O)[C@@H]1O` (stereo not given in full), the Inhibition was 0.32%.

In another test the test system is Cryptococcus neoformans. The settings on record: Concentration 32 ug.mL-1; ASSAY_TEST Inhibition of Fungal Growth; detection method Resazurin; Absorption (OD600-OD570); plate type 384well; NBS; CORNING #3640.
Turning to `CCN(CC)CC.C[C@@H](CC1O[C@H]([C@H](O)CO)[C@@H](O)[C@H](O)[C@@H]1O)OP(=O)(O)OC[C@H]1O[C@@H](n2cnc3c(N)ncnc32)[C@H](O)[C@@H]1O` (stereo not given in full), the Inhibition is reported as -12.32%.

With `CCN(CC)CC.C[C@H](CC1O[C@H]([C@H](O)CO)[C@@H](O)[C@H](O)[C@@H]1O)OP(=O)(O)OC[C@H]1O[C@@H](n2cnc3c(N)ncnc32)[C@H](O)[C@@H]1O` (stereo not given in full), the Inhibition is -3.79%.

As for `N.O=C(O)C1(O)C[C@@H](O)[C@H](O)[C@@H]([C@@H](O)CO)O1` (stereo not given in full), the Inhibition is -12.91%.

`CCN(CC)CC.C[C@H](CC1O[C@H]([C@@H](O)CO)[C@@H](O)[C@H](O)[C@@H]1O)OP(=O)(O)O` (stereo not given in full): the Inhibition was -5.02%.

Regarding `CCN(CC)CC.O=P(O)(O)OC1C[C@@H](O)[C@H](O)[C@@H]([C@H](O)CO)O1` (stereo not given in full), the Inhibition was -6.2%.

For the compound `OC[C@@H](O)[C@H]1OC(O)C[C@@H](O)[C@@H]1O` (stereo not given in full), the Inhibition is -12.95%.

For `CCN(CC)CC.C[C@@H](CC1O[C@H]([C@@H](O)CO)[C@@H](O)[C@H](O)[C@@H]1O)OP(=O)(O)O` (stereo not given in full), the Inhibition is recorded as -7.83%.

As to `CCN(CC)CC.C[C@H](CC1O[C@H]([C@@H](O)CO)[C@@H](O)[C@H](O)[C@@H]1O)OP(=O)(O)OC[C@H]1O[C@@H](n2cnc3c(N)ncnc32)[C@H](O)[C@@H]1O` (stereo not given in full), the Inhibition is given as -12.97%.

Take `CC(=O)CC1O[C@H]([C@@H](O)CO)[C@@H](O)[C@H](O)[C@@H]1O` (stereo not given in full): the Inhibition is listed as -7.35%.

Turning to `CCN(CC)CC.C[C@@H](CC1O[C@H]([C@@H](O)CO)[C@@H](O)[C@H](O)[C@@H]1O)OP(=O)(O)OC[C@H]1O[C@@H](n2cnc3c(N)ncnc32)[C@H](O)[C@@H]1O` (stereo not given in full), the Inhibition was -9%.
